# Data taken from PubChem BioAssay (NCATS).
# Records with an inconclusive call do not appear. Calls of active or inactive are those of the source. Unless noted, the rule behind the calls is not given here.
# Tests used:
# [1] = qHTS profiling for inhibitors of Plasmodium falciparum (DD2) proliferation (AID 743323); conditions: lower = more inhibition; at 28.7 µM (top of the series) unless noted
# Procedure, shortened: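 Parasite DNA quantified by SYBR Green fluorescence (ex 485, em 535 nm) after saponin/Triton lysis and overnight dark incubation. Cultures: 0.3% parasitemia, 2.5% hematocrit, 72 h, 37 C; data scaled between DMSO and 0.29 uM artemisinin.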
# [2] = qHTS profiling for inhibitors of Plasmodium falciparum (HB3) proliferation (AID 743324; active = well fitted curve in the direction sought with a large enough effect; an effect the other way counts as inactive or inconclusive;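 note: 100% = DMSO vehicle wells and 0% = artemisinin-treated control wells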); conditions: Plasmodium falciparum HB3 blood-stage proliferation; at 28.7 µM (top of the series) unless noted
# Procedure, shortened: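 SYBR Green fluorescence (485 ex/535 em) of lysed cultures, incubated overnight at room temperature in the dark, quantifies parasite DNA. Infected erythrocytes at 0.3% parasitemia and 2.5% hematocrit were exposed 72 h; values normalized to DMSO and 0.29 uM artemisinin controls.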
# [3] = qHTS profiling of the MIPE4 collection as inhibitors of Plasmodium falciparum (3D7) proliferation (AID 743344);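 note: scaled between DMSO vehicle wells and 0.29 µM artemisinin as full inhibition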; conditions: P. falciparum 3D7 in erythrocytes, SYBR Green DNA fluorescence, 72 h; at 28.5 µM (top of the series) unless noted
# Procedure, shortened: (§1)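 Parasite DNA was quantified by SYBR Green I fluorescence (ex 485, em 535 nm) after overnight lysis in saponin/Triton buffer at room temperature. Cultures at 0.3% parasitemia and 2.5% hematocrit were first exposed to compound for 72 h at 37 C; signals were normalised to artemisinin (0.29 uM) and vehicle wells.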
# [4] = qHTS profiling of the MIPE4 collection as inhibitors of Plasmodium falciparum (DD2) proliferation (AID 743345); conditions: P. falciparum Dd2 in erythrocytes, SYBR Green DNA, 72 h; at 28.5 µM (top of the series) unless noted
# Procedure, shortened: as §1
# [5] = qHTS profiling of the MIPE4 collection as inhibitors of Plasmodium falciparum (DD2) proliferation (Rep 2) (AID 743346); conditions: P. falciparum Dd2 in erythrocytes, SYBR Green DNA, 72 h; at 28.5 µM (top of the series) unless noted
# Procedure, shortened: as §1
# [6] = qHTS profiling of the MIPE4 collection as inhibitors of Plasmodium falciparum (HB3) proliferation (AID 743347);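 note: plate controls were DMSO vehicle wells for no effect and artemisinin wells for full effect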; conditions: P. falciparum HB3 in erythrocytes, SYBR Green DNA, 72 h; at 28.5 µM (top of the series) unless noted
# Procedure, shortened: as §1
# [7] = High-throughput drug toxicity screening in the BPDCN cell line Gen2.2 (AID 1224824); conditions: Gen2.2 BPDCN cells; at 45.8 µM (top of the series) unless noted;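 note: cells exposed to compounds for 48 h before reading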
# Procedure, shortened: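 Readout is ATP luminescence from Gen2.2 cells after two days of drug exposure in serum-containing medium at 37 °C. Values express percent activity, with vehicle defining full signal and 9.2 uM bortezomib defining zero.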
# [8] = High-throughput drug toxicity screening in the BPDCN cell line Cal-1 (AID 1224825); conditions: Cal-1 BPDCN cell viability, qHTS; at 45.8 µM (top of the series) unless noted
# Procedure, shortened: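 Percent activity derived from CellTiter-Glo luminescence, scaling DMSO to 100% and 9.2 uM final bortezomib to 0%. BPDCN Cal-1 cells (500/well, RPMI plus 10% FBS) incubated with compounds 48 hours at 37C before reading.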
# [9] = qHTS assay for measurement of the activity of small molecule inhibitors on Zika virus induced Caspase-3 activity in human iPSC derived neural progenitor cells (hNPCs) (AID 1224857; active = well fitted curve in the direction sought with a large enough effect; an effect the other way counts as inactive or inconclusive; note: % of control where 0% means no effect; nearly all actives have a fitted effect of over 65% in size)
# Procedure, shortened: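 Percent inhibition of virus-induced caspase-3/7 luminescence (Caspase-Glo), scaled between uninfected cells and Zika-infected cells. hNPCs received compound 1 hr before ZIKV at 2 FFU/cell, with 6 hours infection at 37 C.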
# [10] = qHTS assay for measurement of the activity of small molecule inhibitors on Zika virus induced Caspase-3 activity in human astrocytoma cells (AID 1224859; active = well fitted curve in the direction sought with a large enough effect; an effect the other way counts as inactive or inconclusive;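 note: plate controls were ZIKV-infected untreated cells for no effect and uninfected cells for full effect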)
# Procedure, shortened: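 Luminescent caspase-3/7 read-out (30 min reagent, room temperature) in human SNB-19 cells infected 6 h with ZIKV (2 FFU/cell) after 1 h compound pre-incubation; Data were normalised to uninfected and infected wells.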
# [11] = qHTS Screen of the MIPE 4.0 Collection Against Ewings Sarcoma (RDES) (AID 1259252; active = well fitted curve in the direction sought with a large enough effect; an effect the other way counts as inactive or inconclusive; note: nearly all actives have a fitted effect of over 35% in size; note: potency is the fitted concentration of half-maximal effect)
# Procedure, shortened: (§2)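 Cells plated in serum-containing RPMI (5% FBS) and treated with compound dilutions for 48 h. Readout luminescent viability; normalization relied on vehicle (no inhibition) and media-only columns (full inhibition).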
# [12] = qHTS Screen of the MIPE 4.0 Collection Against Ewings Sarcoma (TC71) (AID 1259253; active = well fitted curve in the direction sought with a large enough effect; an effect the other way counts as inactive or inconclusive; note: nearly all actives have a fitted effect of over 40% in size; note: potency is the fitted concentration of half-maximal effect)
# Procedure, shortened: as §2
# [13] = Identifying Small Molecule Inhibitors of Pancreatic Cancer Stem Cells (Panc1, Adherent) (AID 1259362; active = well fitted curve in the direction sought with a large enough effect; an effect the other way counts as inactive or inconclusive; note: potency is the fitted concentration of half-maximal effect;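 for viability, % of control: compound exposure lasted 48 h before the viability read; plate controls were DMSO-treated cells for no effect and cell-free media wells for full effect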); conditions: Potency: viability
# Procedure, shortened: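 Viability is scored by CellTiter-Glo luminescence 48 h after dosing, expressed as percent activity against vehicle and no-cell references. Spheroid formats rely on cells cultured 14 days in stem cell media beforehand.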
# [14] = qHTS assay to identify small molecule inhibitors of chordoma cells - UCH-1 (AID 1259355; active = well fitted curve in the direction sought with a large enough effect; an effect the other way counts as inactive or inconclusive; note: % is set by controls: 0 for no effect and ±100 for the full control effect; nearly all actives have a fitted effect of over 55% in size)
# Procedure, shortened: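 800 cells/well, overnight attach; compounds pinned at 15 concs, then auranofin/camptothecin/doxorubicin/rubitecan/topotecan combo added; 48hr 37 C, 5% CO2; CellTiter-Glo, 30min RT, luminescence.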
# [15] = qHTS assay to identify small molecule inhibitors of chordoma cells - UCH-2 (AID 1259356; active = well fitted curve in the direction sought with a large enough effect; an effect the other way counts as inactive or inconclusive; note: % is set by controls: 0 for no effect and ±100 for the full control effect)
compound,measurement,setting,value
CCOC(=O)[C@@H](N)CCC(=O)N[C@@H](CSCc1ccccc1)C(=O)N[C@@H](C(=O)OCC)c1ccccc1,"activity, percent of control",[1],92%
same,"remaining proliferation (% of control), lower = more inhibition",[2],64.9%
same,"parasite growth, % of DMSO control",[3],89.7%
same,"parasite growth remaining, % of DMSO control (lower = more inhibition)",[4],86.5%
same,"parasite growth, % of control (lower = inhibition)",[5],163%
same,"growth, % of control",[6],101%
same,"cell viability, % of control (lower = more cytotoxic)",[7],39.6%
same,viability (% of control),[8],90.7%
same,Potency,[9],inactive
same,Potency,[10],inactive
same,Potency,[11],inactive
same,Potency,[12],inactive
same,Potency,[13],inactive
CCCCCCCCCCCCCCCC(=O)O[C@H]1[C@@H](O)[C@@H](O)[C@@H]([C@H](NC(=O)[C@@H]2C[C@@H](CCC)CN2C)[C@H](C)Cl)O[C@@H]1SC,"parasite growth, % of DMSO control",[3],31.4%
same,"parasite growth remaining, % of DMSO control (lower = more inhibition)",[4],11%
same,"cell viability, % of control (lower = more cytotoxic)",[7],218%
same,viability (% of control),[8],94.5%
same,Potency,[9],inactive
same,Potency,[10],inactive
same,Potency,[11],inactive
same,Potency,[12],13.2 µM (active)
CN1C(=O)C[C@H](C(=O)N[C@@H](Cc2cnc[nH]2)C(=O)N2CCC[C@@H]2C(N)=O)NC1=O,"parasite growth remaining, % of DMSO control (lower = more inhibition)",[4],33.3%
same,"cell viability, % of control (lower = more cytotoxic)",[7],61%
same,viability (% of control),[8],29.3%
same,Potency,[9],inactive
same,Potency,[10],inactive
same,Potency,[11],20.9 µM (active)
same,Potency,[12],20.9 µM (active)
CS(=O)(=O)c1ccc(C2=C(c3ccccc3)C(=O)OC2)cc1,"parasite growth, % of DMSO control",[3],94.3%
same,"parasite growth remaining, % of DMSO control (lower = more inhibition)",[4],83.1%
same,"parasite growth, % of control (lower = inhibition)",[5],70.8%
same,"growth, % of control",[6],58.5%
same,"cell viability, % of control (lower = more cytotoxic)",[7],123%
same,viability (% of control),[8],109%
same,Potency,[9],inactive
same,Potency,[10],inactive
same,Potency,[11],inactive
same,Potency,[12],18.7 µM (active)
same,outcome,[14],inactive
same,outcome,[15],inactive
Cc1cnc(-c2cc(N3CCN(C(=O)CCS(C)(=O)=O)CC3)ncc2Cl)c(C)c1,"parasite growth, % of DMSO control",[3],58.6%
same,"parasite growth remaining, % of DMSO control (lower = more inhibition)",[4],93.9%
same,"parasite growth, % of control (lower = inhibition)",[5],110%
same,"growth, % of control",[6],76.4%
same,"cell viability, % of control (lower = more cytotoxic)",[7],120%
same,viability (% of control),[8],64.7%
same,Potency,[9],inactive
same,Potency,[10],inactive
same,Potency,[11],inactive
same,Potency,[12],inactive
COc1ccc(CCN(C)CCCOc2ccc(S(=O)(=O)c3[nH]c4ccccc4c3C(C)C)cc2)cc1OC,"activity, percent of control",[1],1.03%
same,"remaining proliferation (% of control), lower = more inhibition",[2],-1.05%
same,"parasite growth, % of DMSO control",[3],31.8%
same,"parasite growth remaining, % of DMSO control (lower = more inhibition)",[4],26.3%
same,"growth, % of control",[6],42.9%
same,"cell viability, % of control (lower = more cytotoxic)",[7],14.1%
same,viability (% of control),[8],9.08%
same,Potency,[9],inactive
same,Potency,[10],inactive
same,Potency,[11],inactive
same,Potency,[12],inactive
same,Potency,[13],26.4 µM (active)
CCNC(=O)[C@H]1O[C@@H](n2cnc3c(N)nc(NCCc4ccc(CCC(=O)O)cc4)nc32)[C@H](O)[C@H]1O,"parasite growth, % of DMSO control",[3],93.9%
same,"parasite growth remaining, % of DMSO control (lower = more inhibition)",[4],110%
same,"growth, % of control",[6],99.8%
same,"cell viability, % of control (lower = more cytotoxic)",[7],96.2%
same,viability (% of control),[8],129%
same,Potency,[9],inactive
same,Potency,[10],inactive
same,Potency,[11],inactive
same,Potency,[12],inactive
